Compounds with a hit are over-represented: about 27% of the library has one in this group of screens.
CYP2C19 act: cytochrome P450 2C19 (human) activation; P33261; recombinant CYP2C19, luciferin-H EGE luminescence; hits give high values; 0 = fully inhibited enzyme, 1 = untreated enzyme; activation factor at 5 µM; 96,000 tested, under 10 active;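 active = activation factor of at least 2 at 5 µM in the primary screen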
PTK2B oligo ant: antagonists of human Pyk2 oligomerization; Q293 cells, Pyk2 FERM NanoBiT luminescence; hits give low values; z-score (the deposit names both 25 µM and 10 µM); 99,000 compounds, 0.83% hits;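 active = Z-score of -3 or lower, scaled per plate to the spread of control and sample wells; inactive = z-score above -3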;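 note: negative z-score means lost luminescence so less FERM oligomerization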
CYP2C9 inhib: human CYP2C9 inhibition. P11712. CYP2C9 Supersomes, luciferin-H conversion, luminescence. 96,000 compounds, 20% hits. inhibition, % at 5 µM. AID 777;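 active = blocking of liver enzyme CYP2C9 beyond about 50% at 5 µM, limit read from the data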
Target sequence (P11712 whole entry, looked up): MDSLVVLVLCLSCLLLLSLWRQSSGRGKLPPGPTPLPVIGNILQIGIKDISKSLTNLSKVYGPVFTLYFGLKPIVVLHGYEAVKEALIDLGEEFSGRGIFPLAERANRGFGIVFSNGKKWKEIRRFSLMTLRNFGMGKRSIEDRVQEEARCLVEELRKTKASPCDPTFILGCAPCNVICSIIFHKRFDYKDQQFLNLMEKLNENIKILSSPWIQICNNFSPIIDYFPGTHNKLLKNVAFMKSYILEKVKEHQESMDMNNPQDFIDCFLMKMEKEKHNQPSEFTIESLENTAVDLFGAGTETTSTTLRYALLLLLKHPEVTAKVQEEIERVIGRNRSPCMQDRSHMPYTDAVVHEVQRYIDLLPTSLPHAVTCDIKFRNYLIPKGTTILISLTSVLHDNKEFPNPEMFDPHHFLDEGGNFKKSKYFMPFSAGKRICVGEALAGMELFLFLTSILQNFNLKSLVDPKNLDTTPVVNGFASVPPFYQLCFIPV
Cav3 T inh: inhibitors of human Cav3.2 T-type calcium channel; B-score at 10 µM; 100,000 compounds, 4% hits; AID 449739; Cav3.2-expressing cells, Fluo-4 calcium fluorescence FDSS; hits give low values;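 active = single-dose well whose peak fluorescence ratio is a statistical outlier from its plate by either plate-standardised score or position-corrected B-score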
CYP2C9 act: CYP2C9 (human) activation; activation factor at 5 µM; 96,000 compounds, 1.4% hits; recombinant CYP2C9, luciferin-H conversion, luminescence; hits give high values; factor 1 = untreated enzyme, 0 = blocked; AID 1024;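 active = activation factor of 2 or more for CYP2C9 at a 5 µM dose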
CYP2C19 inhib: human CYP2C19 inhibition. P33261. CYP2C19 Supersomes, luciferin-H EGE luminescence, 30 min. inhibition, % at 5 µM. 96,000 compounds, 21% hits. AID 778;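 active = CYP2C19 inhibition above a set limit at 5 µM in the primary screen, cut at about 50% in these data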
Large screens that a line does not name were inactive.

O=C(NCc1nc2ccccc2[nH]1)C1=C[C@@H](C2CCCCC2)C[C@@H](OCCCCO)O1	none (no result: CYP2C19 act, PTK2B oligo ant, CYP2C9 inhib, CYP2C9 act, CYP2C19 inhib)
CC(C)NC(=O)c1cnc(N2CCN(c3ccccn3)CC2)c2ccccc12	none
O=C(OCn1ncc(Br)c(Br)c1=O)c1ccccc1Cl	CYP2C19 inhib 56.6
Cc1cc(C)n(-c2cc(N3CCN(C(=O)c4ccc(C(C)(C)C)cc4)CC3)ccc2[N+](=O)[O-])n1	none
COc1ccc(C2C(C(=O)Nc3ccccn3)=C(C)Nc3ncnn32)c(OC)c1 (configuration not stated)	none (no result: PTK2B oligo ant)
Cc1oc(-c2ccccc2F)nc1CSCC(=O)NCc1ccc2c(c1)OCO2	CYP2C9 inhib 74.6, CYP2C19 inhib 78.5
N#Cc1ccccc1Sc1ccccc1C(=O)N1CCOCC1	none
Cc1ccc(Cn2c(SCC(C)C)nc3c2c(=O)n(C)c(=O)n3C)cc1	none
Cc1cc(OCC(=O)Nc2ccncc2)ccc1Br	CYP2C9 inhib 99, CYP2C19 inhib 100
COc1ccccc1N1CCN(C(=O)COc2ccc(Cl)cc2)CC1	CYP2C9 inhib 52, CYP2C19 inhib 80
COc1ccccc1-c1nc(C#N)c(N2CCN(c3ccccc3)CC2)o1	CYP2C19 inhib 80
CC(=O)c1c(O)cc(O)cc1CC(=O)O	none (no result: CYP2C19 act, PTK2B oligo ant, CYP2C9 inhib, CYP2C9 act, CYP2C19 inhib)
CN(C(=O)c1cccnc1)c1nc(-c2ccccc2)cs1	none
Cc1cccc(CN2C(=O)N/C(=C/c3ccc(C)s3)C2=O)c1	none
CCOC(=O)C1=C(C)S/C(=C\N(C)C)C1=O	none (no result: Cav3 T inh)
CCN(CC)S(=O)(=O)c1ccc2oc(C(=O)NC3CCCc4ccccc43)c(C)c2c1 (configuration not stated)	CYP2C9 inhib 59
O=C(NCc1nc2ccccc2[nH]1)C1=C[C@H](C2CC2)C[C@H](OCc2ccc(CO)cc2)O1	none (no result: CYP2C19 act, PTK2B oligo ant, CYP2C9 inhib, CYP2C9 act, CYP2C19 inhib)
COc1ccc(-n2nc3c(c2NC(=O)C24CC5CC(CC(C5)C2)C4)CS(=O)C3)cc1 (configuration not stated)	CYP2C9 act 2.4 (no result: PTK2B oligo ant, Cav3 T inh)
OCC1OC(n2nnc3ccccc32)C(O)C(O)C1O (configuration not stated)	none
CC(=O)Cc1nsc(NC(=O)c2ccc(-c3ccccc3Cl)o2)n1	none
COc1ccccc1-c1cc(-c2ccc(C)cc2)nc(SCc2nnc(-c3ccccc3)o2)c1C#N	CYP2C9 inhib 69.1
CCOC(=O)Nc1ccc2c(c1)N(C(=O)CN1CCN(C)CC1)c1ccccc1S2	CYP2C19 inhib 58
CC(Sc1nc2ccccc2s1)C(=O)Nc1nnc(C(C)C)s1 (configuration not stated)	CYP2C9 inhib 66.0 (no result: PTK2B oligo ant)
COc1ccc2c(c1)C(=O)/C(=C/C=C/c1ccccc1)CC2	Cav3 T inh -4.69 (no result: CYP2C19 act, CYP2C9 inhib, CYP2C9 act, CYP2C19 inhib)
O=C(NCCN=C1NS(=O)(=O)c2ccccc21)c1ccncc1	CYP2C9 inhib 51.3
Clc1ccc(-c2nnc3sc(Cc4cccs4)nn23)c(Cl)c1	CYP2C9 inhib 78, CYP2C19 inhib 87
Nc1nc(Nc2ccccc2Br)nc(C(F)(F)F)n1	CYP2C9 inhib 54 (no result: PTK2B oligo ant)
COc1ccc(CCn2c(-c3ccco3)nc3nc4ccccc4nc32)cc1	CYP2C9 inhib 81.7, CYP2C19 inhib 82.8
Cc1nc(-c2ccccc2)sc1C(=O)CSc1ccc(F)cc1	CYP2C9 inhib 86.5, CYP2C19 inhib 64.2
CSc1ccc(/C=N/NC(=O)c2cccc(O)c2)cc1	none
Cc1ccc2c(c1)cc1c(=O)[nH]ncn12	none (no result: Cav3 T inh)
COc1ccc(CNn2c(C)nc3ccccc3c2=O)cc1	CYP2C19 inhib 96.3
CC(C)Sc1nc(C(F)(F)F)cc(=O)n1-c1ccccc1	none
COC(=O)c1cccc(C23CC4(C2)[C@H](CN(Cc2ccc(C(F)(F)F)cc2)[C@@H]4c2ccccc2)C3c2ccc(C(F)(F)F)cc2)c1 (some centres not stated)	none (no result: CYP2C19 act, PTK2B oligo ant, CYP2C9 inhib, CYP2C9 act, CYP2C19 inhib)
CCOC(=O)N1CCC(=NNS(=O)(=O)c2cccc([N+](=O)[O-])c2)CC1	none
CCCC1(C(=O)OCC)NC(c2ccc(N(C)C)cc2)C2C(=O)N(c3ccc(OCC)cc3)C(=O)C21 (configuration not stated)	CYP2C19 inhib 74
COc1ccc2cc3cc(C(=O)N4CCN(Cc5ccc6c(c5)OCO6)CC4)oc3nc2c1	CYP2C9 inhib 52.9
Cc1cccc(/C=N/NC(=O)c2cc(-c3cccnc3)nc3c2c(C)nn3-c2ccccc2)c1	none (no result: CYP2C19 act, CYP2C9 inhib, Cav3 T inh, CYP2C9 act, CYP2C19 inhib)
CN(C)c1cccc(NC(=O)Cc2ccc(F)cc2)c1	CYP2C9 inhib 62, CYP2C19 inhib 98
CCOC(=O)C(=O)c1csc(NC(=O)COc2ccc(N(C)S(=O)(=O)c3ccc(F)cc3)cc2)n1	CYP2C9 inhib 59, CYP2C19 inhib 57
Cc1ccc(Cl)cc1N1CCN(C(=O)CCC(=O)O)CC1	none
O=C(CSc1nnc(-c2ccco2)n1Cc1ccco1)NCc1ccccc1	CYP2C9 inhib 85, CYP2C19 inhib 66
Cc1c(NC(C)c2cc(Cl)ccc2O)c(=O)n(-c2ccccc2)n1C (configuration not stated)	CYP2C9 inhib 67.8, CYP2C19 inhib 95.7
Cc1ccc(NC(=O)/C(=C\c2cccc([N+](=O)[O-])c2)NC(=O)c2cccs2)cc1	none (no result: Cav3 T inh)
COc1ccc(-c2nn(-c3ccccc3)cc2C(=O)Nc2nccs2)cc1	CYP2C9 inhib 51.8, Cav3 T inh -5.81
O=C(NCCSCc1ccccc1)c1ccc(C2SCC(=O)N2Cc2ccccc2)cc1 (configuration not stated)	CYP2C9 inhib 97, CYP2C19 inhib 92
CCOC(=O)N1CCC(n2c(SCC(=O)OCc3ccccc3)nc3ccsc3c2=O)CC1	Cav3 T inh -4
O=c1ccc(S(=O)(=O)N2CCC(Cc3ccccc3)CC2)c[nH]1	none
O=C(NCCOc1ccc(Cl)cc1)C1CC(=O)N(c2ccc(F)cc2)C1 (configuration not stated)	none
Cc1cccc(N(CC(=O)N/N=C/c2cc([N+](=O)[O-])ccc2Cl)S(C)(=O)=O)c1C	Cav3 T inh -5.5, CYP2C19 inhib 53
CCn1c(SCC(=O)NC(C)(C)C)nnc1-c1ccoc1C	none (no result: CYP2C19 act, CYP2C9 inhib, CYP2C9 act, CYP2C19 inhib)
O=C(Nc1ccc(F)c(F)c1)c1ccc2c(c1)OCO2	CYP2C19 inhib 94
c1ccc2c(c1)ncn2Cc1nnc2sc(-c3ccc4c(c3)OCO4)nn12	CYP2C9 inhib 81.1
CCOC(=O)C1=C(c2ccccc2)Nc2ncnn2C1c1ccc(OC)c(OC)c1OC (configuration not stated)	none
Cc1ccc(NC(=S)N2CCOCC2)c(C)c1	none
Cc1ccccc1-n1nc(C)c2cc(C(=O)N3CCN(S(=O)(=O)c4ccc(Cl)cc4)CC3)sc21	CYP2C9 inhib 65.5
Cc1nn(C(C)C(=O)N2CCc3ccccc32)c(C)c1[N+](=O)[O-] (configuration not stated)	CYP2C9 inhib 68, CYP2C19 inhib 55
C=CCn1c(SCC(=O)N2CCN(c3ccccc3)CC2)nnc1-c1ccco1	none
O=C(COC(=O)C1=COCCO1)Nc1ccc2c(c1)OCO2	none
COc1ccc(/C=N/n2c(N)c(S(=O)(=O)c3cccs3)c3nc4ccccc4nc32)cc1OC	CYP2C9 inhib 77
CC(C)CC(NC(=O)C(Cc1ccc(OCc2ccccc2)cc1)NC(=O)OC(C)(C)C)C(N)=O (configuration not stated)	Cav3 T inh -4.8
Cc1ccc(C(C)C)c(OCC(O)CN2CCN(CCO)CC2)c1 (configuration not stated)	none (no result: CYP2C19 act, CYP2C9 inhib, CYP2C9 act, CYP2C19 inhib)
Cc1nn(Cc2cccc(C(=O)NC3CCCCC3)c2)c(C)c1Cl	none (no result: Cav3 T inh)
CCN(CC)C(=O)COc1ccc(C=O)cc1OC	none (no result: CYP2C19 act, CYP2C9 inhib, Cav3 T inh, CYP2C9 act, CYP2C19 inhib)
CC(=O)c1ccc(N2CCN(C(=O)c3ccc(NC(=O)C4CCCO4)cc3)CC2)cc1 (configuration not stated)	none
